Results on 21 molecules are retold here after PubChem BioAssay (EPA / NIEHS).

By AC50 is commonly meant the midpoint of the concentration-response curve, whichever way the signal moves.

Experiment [1] can be described thus: ATG_NFI_CIS: Attagene CIS-FACTORIAL HepG2 Assay for human Nuclear Factor I (NFI) (AID 2282989). Conditions: HepG2 cis-regulatory reporter, NFI response element transcription; actives raise or lower the signal. A digest of the protocol:
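Reporter transcription driven by endogenous transcription factors in HepG2 cells; 24 h treatment. Quantitation by labelled RT-PCR fragments on capillary electrophoresis, gain- or loss-of-signal relative to DMSO.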

The target in experiment [2] is Myc proto-oncogene protein (Homo sapiens) (UniProt P01106). In words: ATG_Myc_CIS: Attagene CIS-FACTORIAL HepG2 Assay for human Myelocytomatosis (Myc) Proto-Oncogene Transcription Factor (AID 2282990). Conditions: HepG2, Attagene cis-reporter transcription factor activity; actives raise or lower the signal. The gist of the method:
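Cells of the HepG2 human liver line bear multiple cis-driven reporter transcription units. Reporter mRNA after 24 h exposure is reverse-transcribed, amplified, labelled and resolved by capillary electrophoresis, with gain- or loss-of-signal fitting relative to DMSO.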

Experiment [3] in a line: ATG_NF_kB_CIS: Attagene CIS-FACTORIAL HepG2 Assay for human Nuclear Factor Kappa B (NF-kB) (AID 2282991). To be noted: HepG2 Attagene cis-factorial NF-kB reporter mRNA; actives raise or lower the signal. The gist of the method: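 Readout is reporter transcript level, gain or loss versus DMSO, measured 24 h post-dose via RT-PCR, fluorescent labelling and capillary electrophoresis. Human HepG2 liver cells carried transiently transfected CIS reporter constructs reflecting endogenous factors.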

A short description of experiment [4]: ATG_NRF2_ARE_CIS: Attagene CIS-FACTORIAL HepG2 Assay for human Nuclear Factor Erythroid 2 Related Factor 2 (NFR2) response to Antioxidant Response Elements (ARE) (AID 2282992). To be noted: HepG2 Attagene ARE/NRF2 reporter, transcription factor activity; actives raise or lower the signal. The gist of the method: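 HepG2 cells transiently transfected with multiplexed cis-element reporter constructs, 24 h after chemical dosing; reporter mRNA quantified by RT-PCR, fluorescent primer extension, HpaI digestion and capillary electrophoresis. Bidirectional fit relative to DMSO.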

The nature of experiment [5]: ATG_Oct_MLP_CIS: Attagene CIS-FACTORIAL HepG2 Assay for human Octamer-Binding Transcription Factor (Oct) (AID 2282993). To be noted: HepG2 Attagene cis-factorial Oct reporter, mRNA; actives raise or lower the signal. The gist of the method: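 Transfected HepG2 cells, 24 h treatment. Reporter mRNA quantified by RT-PCR–capillary electrophoresis; bidirectional fitting against DMSO.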

The target of experiment [6] is Cellular tumor antigen p53 (Homo sapiens) (UniProt P04637). The experiment is described as follows: ATG_p53_CIS: Attagene CIS-FACTORIAL HepG2 Assay for human p53 Transcription Factor (AID 2282994). Conditions: HepG2 p53 cis-element reporter, Attagene mRNA; actives raise or lower the signal. The gist of the method: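 HepG2 cells transiently transfected with cis-regulated multiple reporter transcription units, dosed 24 h. Reporter mRNA measured by RT-PCR, 6-FAM primer extension, HpaI digestion and capillary electrophoresis; bidirectional fit relative to DMSO.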

The nature of experiment [7]: BSK_3C_TissueFactor: BioMAP Diversity Plus: 3C Assay for Tissue Factor Biomarker Activity (AID 2282997). Conditions: BioMAP 3C HUVEC, tissue factor biomarker readout; actives raise or lower the signal. A digest of the protocol:
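Primary human umbilical vein endothelial cells in the 3C system were exposed to test chemical for 24 h, then Tissue Factor measured by ELISA. Activity was fitted bidirectionally against DMSO as negative control and baseline.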

A short description of experiment [8]: BSK_3C_uPAR: BioMAP Diversity Plus: 3C Assay for Urokinase-type plasminogen activator receptor (uPAR) Biomarker Activity (AID 2282998). To be noted: BioMAP 3C HUVEC, uPAR biomarker ELISA; actives raise or lower the signal. The gist of the method:
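Readout: ELISA for surface uPAR. System: human umbilical vein endothelial primary cells, 24 h after chemical exposure. Analysis: bidirectional fit, DMSO baseline.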
In general terms: ELISA stands for enzyme-linked immunosorbent assay.

The nature of experiment [9]: BSK_3C_VCAM1: BioMAP Diversity Plus: 3C Assay for Vascular cell adhesion molecule 1 (VCAM1) Biomarker Activity (AID 2282999). To be noted: BioMAP 3C HUVEC, VCAM1 ELISA, cytokine-stimulated; actives raise or lower the signal. The gist of the method: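 Endothelial cells from human umbilical vein are treated with test chemical. At 24 h, VCAM-1 is measured by ELISA, and responses in either direction are fitted relative to DMSO.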

Experiment [10] is described as follows: BSK_4H_Eotaxin3: BioMAP Diversity Plus: 4H Assay for Eotaxin 3 Biomarker Activity (AID 2283000).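 As to outcome: CCL26 protein level quantified by ELISA in parallel with SRB cytotoxicity check.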 To be noted: primary human endothelial cells (HUVEC); actives raise or lower the signal. A digest of the protocol: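 HUVEC, 24 h post-dose, ELISA for Eotaxin-3/CCL26. Gain or loss of signal fitted bidirectionally vs DMSO baseline.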

The source holds several records for some structures; these can differ, active in one and inactive in another. Calls of active or inactive are those of the source. The calls were made as follows: active = hit-call score of the fitted dose curve at least 0.9, where 1 is the maximum; inactive = score below 0.9.

Sequence of Myc proto-oncogene protein (Homo sapiens) (P01106 whole entry, looked up): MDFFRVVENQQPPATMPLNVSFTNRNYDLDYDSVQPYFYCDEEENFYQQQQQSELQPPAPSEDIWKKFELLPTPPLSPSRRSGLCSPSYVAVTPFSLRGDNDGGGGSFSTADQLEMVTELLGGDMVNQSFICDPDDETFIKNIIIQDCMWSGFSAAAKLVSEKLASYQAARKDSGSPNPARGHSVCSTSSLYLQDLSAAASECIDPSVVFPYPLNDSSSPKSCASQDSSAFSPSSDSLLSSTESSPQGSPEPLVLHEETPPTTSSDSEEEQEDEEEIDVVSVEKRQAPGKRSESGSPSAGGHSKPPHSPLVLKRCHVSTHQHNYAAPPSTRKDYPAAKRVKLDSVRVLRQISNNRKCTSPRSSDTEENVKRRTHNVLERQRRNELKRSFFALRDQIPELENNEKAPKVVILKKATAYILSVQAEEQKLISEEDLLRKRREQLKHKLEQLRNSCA
Sequence of Cellular tumor antigen p53 (Homo sapiens) (P04637 whole entry, looked up): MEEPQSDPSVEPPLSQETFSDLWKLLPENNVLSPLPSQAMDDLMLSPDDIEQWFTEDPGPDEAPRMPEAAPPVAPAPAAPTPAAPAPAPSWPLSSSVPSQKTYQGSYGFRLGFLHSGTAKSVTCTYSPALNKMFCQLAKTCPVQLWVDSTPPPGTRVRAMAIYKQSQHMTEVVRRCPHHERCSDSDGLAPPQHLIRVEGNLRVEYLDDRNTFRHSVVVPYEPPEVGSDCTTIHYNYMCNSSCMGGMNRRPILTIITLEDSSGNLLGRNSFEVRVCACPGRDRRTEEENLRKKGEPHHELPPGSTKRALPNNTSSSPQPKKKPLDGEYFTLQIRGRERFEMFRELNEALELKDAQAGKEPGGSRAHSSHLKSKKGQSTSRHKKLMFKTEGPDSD

For `S=P(N1CC1)(N1CC1)N1CC1`, the molecule was called inactive in [1], in experiment [2], in experiment [3], in experiment [4], in [5] and in experiment [6]. The outcome in experiment [7], in experiment [8], in experiment [9] and in experiment [10] was inactive. Besides, the AC50 in experiment [5] was 170 µM (active).
Turning to `CCCCN1C(=O)[C@@H]([C@H](O)C2CCCCC2)NC(=O)C12CCN(Cc1ccc(Oc3ccc(C(=O)O)cc3)cc1)CC2`, the result in experiment [1], in experiment [2], in experiment [4], in [5], in experiment [7] and in experiment [9] was inactive. Moreover, the result in experiment [10] was inactive. Besides, the AC50 is 53.4 µM (active) in experiment [3], 93.5 µM (active) in experiment [6] and 26.7 µM (active) in experiment [8].
With `O=C(O)c1cccc(C[C@@H]2COc3ccc(OCc4nc5cc(F)ccc5s4)cc3[C@@H]2O)c1`, the result in experiment [1], in experiment [2], in experiment [6], in experiment [7], in experiment [8] and in [9] was inactive. In addition, the result in experiment [10] was inactive. For the same molecule, the AC50 was 100 µM (active) in experiment [3], 32.3 µM (active) in experiment [4] and 159 µM (active) in experiment [5].
`NC(=O)NN=Cc1ccc([N+](=O)[O-])o1`: the molecule was classed as inactive in experiment [1], in [2], in experiment [3], in [5], in experiment [6] and in [7]. For the same molecule, the outcome in experiment [8], in experiment [9] and in [10] was inactive. Also, the AC50 in experiment [4] was 27.8 µM (active).
Take `FC(F)(F)C(F)(F)C(F)(F)C(F)(F)C(F)(F)C(F)(F)I`: the result in experiment [1], in experiment [2], in [3], in experiment [4], in [5] and in experiment [6] was inactive. Moreover, the outcome in experiment [7], in [8], in experiment [9] and in experiment [10] was inactive. Besides, in [4], the AC50 was 107 µM (active).
Regarding `O=C(N[C@H](CO)[C@H](O)c1ccc([N+](=O)[O-])cc1)C(Cl)Cl`, the call in experiment [1], in experiment [2], in experiment [3], in experiment [4], in [5] and in [6] was inactive.
For `C[Si](C)(C)C(F)(F)C(F)(F)C(F)(F)F`, the molecule was classed as inactive in experiment [1], in experiment [2], in experiment [3], in [4], in experiment [5] and in experiment [6]. Besides, the result in [7], in experiment [8], in [9] and in experiment [10] was inactive.
As for `OCCC(F)(F)C(F)(F)C(F)(F)C(F)(F)F`, the outcome in experiment [1], in experiment [2], in experiment [3], in experiment [4], in experiment [5] and in experiment [6] was inactive. For the same molecule, the result in [7], in experiment [8], in [9] and in experiment [10] was inactive.
In the case of `Cn1cc[nH]c1=S`, the molecule was called inactive in experiment [1], in experiment [2], in experiment [3], in experiment [4], in experiment [5] and in experiment [6]. For the same molecule, the result in experiment [7], in experiment [8], in experiment [9] and in experiment [10] was inactive.
In the case of `O=C(O)c1ccc2c(c1)nc(C(=O)NC1CCN(C3CC3)CC1)n2Cc1cc(-c2ccc(Cl)s2)on1`, the molecule was called inactive in [1], in experiment [2], in [3], in experiment [4], in experiment [5] and in experiment [6]. In addition, the result in [7], in experiment [8], in experiment [9] and in [10] was inactive.
For the molecule `CC[C@H](C)C(=O)O[C@H]1C[C@H](O)C=C2C=C[C@H](C)[C@H](CC[C@@H](O)C[C@@H](O)CC(=O)O)[C@H]21`, the call in [1], in experiment [2], in experiment [3], in [4], in experiment [5] and in [7] was inactive. Also, the outcome in experiment [8], in [9] and in [10] was inactive.
Regarding `O=S(=O)(O)c1ccc(N=Nc2c(O)ccc3cc(S(=O)(=O)O)ccc23)cc1`, the molecule was classed as inactive in experiment [1], in [2], in experiment [3], in [4], in experiment [5] and in experiment [7]. Further, the result in experiment [8], in [9] and in experiment [10] was inactive.
Regarding `O=C(NO)C1(NS(=O)(=O)c2ccc(Oc3ccc(F)cc3)cc2)CCOCC1`, the molecule was called inactive in experiment [1], in experiment [2], in experiment [3], in [5], in experiment [7] and in [8]. For the same molecule, the result in experiment [9] and in experiment [10] was inactive. In addition, the AC50 in experiment [4] was 33 µM (active).
On to `CCCOc1ccc(S(=O)(=O)N2CCN(CC)CC2)cc1-c1nc2c(CC)n(Cc3ccccn3)nc2c(=O)[nH]1`, for which the molecule was called inactive in [1], in [2], in experiment [5], in experiment [7], in experiment [8] and in experiment [9]. The outcome in experiment [10] was inactive. Further, the AC50 in experiment [3] is 51 µM (active); in experiment [4] it was 43 µM (active).
For `NC(=O)N1c2ccccc2C=Cc2ccccc21`, the molecule was classed as inactive in [1], in [2], in experiment [3], in experiment [4], in experiment [5] and in experiment [7]. The outcome in experiment [8], in experiment [9] and in [10] was inactive.
For the molecule `CC(C)CC(C)O` (stereo not drawn), the molecule was called inactive in experiment [1], in [2], in experiment [3], in experiment [4], in [5] and in experiment [7]. Besides, the result in [8], in experiment [9] and in experiment [10] was inactive.
For `C=CCc1cc(S(=O)(=O)c2ccc(O)c(CC=C)c2)ccc1O`, the outcome in [1], in experiment [2], in experiment [3] and in experiment [5] was inactive. In addition, the AC50 in experiment [4] is 7.04 µM (active); in experiment [7] it was 32 µM (active); in experiment [8] it was 12.8 µM (active); in experiment [9], 32 µM (active); in [10], 27.1 µM (active).
Take `Cc1nccn1-c1ccc(Sc2cccc(C3(C(N)=O)CCOCC3)c2)cc1`: the AC50 in experiment [1] was 2.39 µM (active); in experiment [2], 2.85 µM (active); in [4] it was 0.858 µM (active); in experiment [5], 3.22 µM (active); in experiment [7], 8.83 µM (active). Moreover, the outcome in [3], in experiment [8], in experiment [9] and in experiment [10] was inactive.
Take `COc1cc(C(C)C)c2c(c1)S(=O)(=O)N(COc1cc(=O)n3cccc(OCCN4CCCCC4)c3n1)C2=O`: the AC50 in [1] is 3.64 µM (active); in experiment [2], 2.75 µM (active); in experiment [3], 10.3 µM (active); in experiment [4], 1.29 µM (active); in [5] it was 4.34 µM (active); in experiment [8] it was 2.89 µM (active). Moreover, the AC50 in experiment [9] is 5.38 µM (active); in [10], 8.57 µM (active). Moreover, the outcome in [7] was inactive.
With `CCCCCCOC(=O)CC(CC(=O)OCCCCCC)(OC(=O)CCC)C(=O)OCCCCCC`, the molecule was classed as inactive in experiment [1], in experiment [2], in [3], in [4], in experiment [5] and in experiment [7]. The result in experiment [8], in [9] and in experiment [10] was inactive.
With `O=C(Cl)C(F)(F)C(F)(F)C(F)(F)C(=O)Cl`, the outcome in experiment [1], in experiment [2], in [3], in experiment [4], in [5] and in [6] was inactive. Moreover, the result in experiment [7], in experiment [8], in [9] and in experiment [10] was inactive.
